Compounds with a hit are over-represented: about 2.3% of the library has one in this group of screens.
aSyn 5UTR inh: MLPCN primary screen, SNCA 5' untranslated region. inhibition, % (tested at 7.5 µM). alpha-synuclein 5'UTR reporter, inhibitor activity. AID 1813, 2009. 300,000 compounds, 0.82% hits; in the data active means inhibition above about 60%; inconclusive means no clear call, values can overlap the other calls;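 further: H4 neuroglioblastoma cells stably carrying SNCA 5'UTR luciferase fusion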
Jurkat NFkB inh: inhibitors of induced NF-kB luciferase reporter, primary screen, TCR NF-kB activation inhibitor project, cell-based, luminescence, uHTS; 330,000 compounds, 0.53% hits; Jurkat, PMA/ionomycin-induced NF-kB luciferase reporter; inhibition, % at 4 µM; AID 435003, 2010; in the data active means inhibition above about 50%
Gli-Sufu antag: Gli-Sufu pathway antagonists, primary screen, luciferase luminescence, Sufu-KO-LIGHT cells, uHTS. inhibition, % at 5 µM. Sufu-KO-LIGHT fibroblasts, Gli luciferase reporter luminescence. 340,000 compounds, 0.74% hits;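 active means inhibition above about 55%, limit read from the data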
Shn3 3UTR inh: reduction of Shn3 3'UTR firefly luciferase signal, primary screen, Schnurri-3 inhibitor project, cell-based, Clone20 osteoblasts, set 2 | inhibition, % at 12.5 µM | 360,000 compounds, 0.52% hits | AID 588674, 2011 | Clone20 osteoblast Shn3 3'UTR firefly luciferase, 24 h;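 active means mean inhibition of at least 75% with every replicate also reaching 75%; inconclusive means mean inhibition at least 75% but some replicate below; inactive means mean inhibition below 75%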
TAG inh: inhibitors of triacylglycerol accumulation, primary screen, cell-based, uHTS, fluorescence, H9c2 | 230,000 compounds, 0.66% hits | inhibition, % at 12.5 µM | H9c2 cells, Nile Red lipid (TAG) fluorescence; cells loaded with 200 µM oleic acid | AID 651582, 2012;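 active means pattern-corrected inhibition of lipid staining of at least 50% with the nuclear-stain viability signal not falling by more than 50%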
697 NFkB inh: inhibitors of PMA/ionomycin-induced NF-kB reporter, 697 cells, primary screen, B-cell NF-kB inhibitor project, cell-based, luminescence, uHTS; 697 B-cell NF-kB luciferase reporter, 16 h; inhibition, % at 4 µM; 330,000 compounds, 0.33% hits; in the data active means inhibition above about 35%
Large screens that a line does not name were inactive.

Cc1cc(-n2c(C)cc(C(=O)CCl)c2C)no1	aSyn 5UTR inh 118.8
Cc1cc(C)cc(C(=O)NC(=S)Nc2ccc(-c3cc4ccccc4oc3=O)cc2)c1	aSyn 5UTR inh 96.8 (no result: TAG inh)
O=C(CSc1nc(-c2ccccc2)cc(=O)[nH]1)Nc1ccc(Br)cc1	none (no result: TAG inh)
O=C(CC1SC(=Nc2ccccc2)N(CCc2ccccn2)C1=O)Nc1ccc(F)cc1 (stereo not drawn)	none (no result: TAG inh)
O=C1C(Cl)=C(NCCc2ccccc2)C(=O)c2ccccc21	none (no result: aSyn 5UTR inh, Jurkat NFkB inh, 697 NFkB inh)
COC(=O)C1CCN(c2ccc(C(N)=O)cc2[N+](=O)[O-])CC1	none (no result: TAG inh)
Cc1nc(-n2[nH]c3c(c2=O)CCCC3)[nH]c(=O)c1Cc1ccccc1	aSyn 5UTR inh 89.8
Cc1c(Nc2cc(Cl)c3nonc3c2[N+](=O)[O-])c(=O)n(-c2ccccc2)n1C	Shn3 3UTR inh 96.3, TAG inh 102.1 (no result: aSyn 5UTR inh)
Cc1ccc(N2C(=O)c3ccccc3C2O)nc1 (stereo not drawn)	aSyn 5UTR inh 72.7 (no result: Jurkat NFkB inh, Gli-Sufu antag, Shn3 3UTR inh, TAG inh, 697 NFkB inh)
COc1ccc(C=NNc2nc3ccccc3s2)cc1	none (no result: aSyn 5UTR inh, Jurkat NFkB inh, 697 NFkB inh)
COC(=O)Cn1c(=NC(=O)c2ccc([N+](=O)[O-])s2)sc2cc(Br)ccc21	none (no result: Gli-Sufu antag, Shn3 3UTR inh, TAG inh)
CCc1nc2ccc(C(=O)N(CC)CC(=O)Nc3c(F)cccc3F)cc2nc1CC	none (no result: aSyn 5UTR inh)
COc1ccc(C2=NS(=O)(=O)N(C)C(C(=O)N3CCC(C)CC3)=C2)cc1	none
CC(NC(=O)C(=O)N1CCCCC1)C(c1cccs1)N1CCN(Cc2ccccc2)CC1 (stereo not drawn)	none (no result: TAG inh)
CCOC(=O)c1ccc(NC(=O)Cn2nc(C)c3ccccc3c2=O)cc1	none
CCOC(=O)C1(C)CCCN1C(=O)c1sccc1C (stereo not drawn)	none (no result: aSyn 5UTR inh, Jurkat NFkB inh, Gli-Sufu antag, 697 NFkB inh)
Cn1cc(CCNC(=O)CC2C(=O)NCCN2CC(c2ccccc2)c2ccccc2)cn1 (stereo not drawn)	none
CCN1CCCC1CNC(=O)c1ccc2c(c1)NC(=O)/C(=C\c1ccc(C)cc1)S2 (stereo not drawn)	aSyn 5UTR inh 74 (no result: TAG inh)
N/C(=N\OC(=O)c1ccccc1)c1ccccn1	none (no result: TAG inh)
CCOCCCN1C(=O)CN(C2CCCCCC2)C(=O)C1c1ccc(OC)cc1 (stereo not drawn)	none (no result: TAG inh)
Cc1ccc(C)c(N2CCN(S(=O)(=O)c3ccc4[nH]c(=O)ccc4c3)CC2)c1	Shn3 3UTR inh 93.6
CCN(CC)S(=O)(=O)c1ccc(NC(=O)Nc2cccc(C(F)(F)F)c2)cc1	Shn3 3UTR inh 95.6
O=C1CCCc2c1[nH]c1ccc(Cl)cc21	aSyn 5UTR inh 63.1
COc1cccc(/C=N/Nc2nc3ccccc3[nH]2)c1OC	none
CCCC(=O)OCCNc1cc(Sc2nccn2C)c2nonc2c1[N+](=O)[O-]	Shn3 3UTR inh 95.1 (no result: Jurkat NFkB inh, TAG inh, 697 NFkB inh)
COc1cccc2sc(NN)nc12	none
O=C(C#Cc1ccccc1)c1cccc([N+](=O)[O-])c1	Shn3 3UTR inh 93.0 (no result: TAG inh)
COc1ccc(-c2csc(Nc3ccc(S(N)(=O)=O)cc3)n2)cc1OC	aSyn 5UTR inh 62 (no result: TAG inh)
Cc1ccc(-n2ncc(C(=O)Nc3cc(Cl)cc(Cl)c3)c2C2CCNCC2)cc1C	aSyn 5UTR inh 92.9 (no result: Jurkat NFkB inh, TAG inh, 697 NFkB inh)
CC(C)OC(=O)c1ccc(NCc2cc(O)ccc2O)cc1	Shn3 3UTR inh 95.2 (no result: aSyn 5UTR inh, Jurkat NFkB inh, 697 NFkB inh)
CCCCCc1cc(=O)oc2c(C(CCN3CCCC(C)C3)c3ccc(N(C)C)cc3)c(OC)cc(OC)c12 (stereo not drawn)	TAG inh 107.4
N#Cc1ccc(-c2ccc(OCC(=O)Nc3cccnc3)cc2)cc1	Shn3 3UTR inh 89
CCCC(=O)NC(c1ccc2c(c1)OCO2)c1cc(Cl)c2cccnc2c1O (stereo not drawn)	aSyn 5UTR inh 80, Shn3 3UTR inh 87 (no result: TAG inh)
COc1ccc(N/N=C(\C#N)C(=N)N2CCCCC2)cc1	none
Cc1nn(Cc2c(Cl)cccc2Cl)c(C)c1NC(=O)c1cn(-c2ccccc2)nc1-c1ccccc1	aSyn 5UTR inh 122, Shn3 3UTR inh 88, TAG inh 50
CC(=O)N1CCN(S(=O)(=O)c2cccc(C(=O)NCCC3=CCCCC3)c2)CC1	none
Cn1cc([N+](=O)[O-])c(C(=O)Nc2nc(-c3ccc(Cl)cc3)cs2)n1	aSyn 5UTR inh 62.8
Cc1ccc(NC(=O)c2oc3ccccc3c2COC(C)C)cc1S(=O)(=O)N1CCOCC1	Shn3 3UTR inh 87.9 (no result: aSyn 5UTR inh)
Cn1c(Nn2cnnc2)nc2ccccc21	none
COc1ccccc1CNc1nc(NCc2ccc(C(C)C)cc2)c2sccc2n1	Shn3 3UTR inh 88 (no result: aSyn 5UTR inh, Jurkat NFkB inh, Gli-Sufu antag, 697 NFkB inh)
S=C(NN=Cc1ccccn1)N(Cc1ccccn1)Cc1ccccn1	Gli-Sufu antag 82 (no result: aSyn 5UTR inh, Jurkat NFkB inh, 697 NFkB inh)
CCOc1ccccc1NC(=O)C1CCC(CNc2c(N3CCCCC3)c(=O)c2=O)CC1 (stereo not drawn)	none
COc1ccc2c(C)cc(=O)oc2c1	none (no result: aSyn 5UTR inh, Jurkat NFkB inh, 697 NFkB inh)
CCOC(=O)/C(C#N)=N/Nc1c(C)n(C)n(-c2ccccc2)c1=O	none (no result: TAG inh)
Cc1ccc(Cn2nnnc2CN2CCC(c3nc4ccc(Cl)cc4[nH]3)CC2)cc1	aSyn 5UTR inh 78.3 (no result: TAG inh)
CCOc1ccccc1C(=O)Nc1cc2c(cc1N1CCCC1)n(CC)c(=O)n2CC	Gli-Sufu antag 58 (no result: TAG inh)
Cc1ccc(NC(=O)Cn2c(=O)n(CCCC(=O)NCc3ccco3)c(=O)c3ccccc32)cc1	none
COc1ccc(OC)c(C(c2nnnn2Cc2ccccc2)N2CCN(C3CCCCC3)CC2)c1 (stereo not drawn)	Shn3 3UTR inh 90
COc1ccc(-c2cc3nc(NCCNC(C)=O)n(C)c(=O)c3s2)c(C)c1	none (no result: aSyn 5UTR inh, Jurkat NFkB inh, Gli-Sufu antag, 697 NFkB inh)
O=C(CSc1nnc(-c2ccc(F)cc2)o1)Nc1ccccc1N1CCOCC1	none
COc1ccc(-n2c(O)c(/C=N/Nc3nc(C)cc(C)n3)c3ccccc3c2=O)cc1OC	aSyn 5UTR inh 119.9, Shn3 3UTR inh 90.9
O=C(CN1CCN(c2ccccn2)CC1)N1CC(O)CO1 (stereo not drawn)	none
CCCCC(=O)NC1(C(F)(F)F)NC(=O)N(Cc2ccccc2)C1=O (stereo not drawn)	none
COc1ccc(/C=C/c2ccc3ccccc3[n+]2C)cc1OC	Shn3 3UTR inh 92 (no result: TAG inh)
CC1CCN(c2ccc(NC(=O)c3ccc([N+](=O)[O-])o3)cc2)CC1	Shn3 3UTR inh 91.4
CCn1c(O)c(N=NC(=O)c2ccc(CSc3nncn3C)cc2)c2ccccc21	none
COc1ccc(CCNc2c3ccccc3nc3ccccc23)cc1OC	TAG inh 55
O=C1c2cccc([N+](=O)[O-])c2C(=O)N1c1c[nH]c(=O)[nH]c1=O	none
COC(=O)c1ccc(CS(=O)(=O)c2ccc(F)cc2)o1	none (no result: TAG inh)
Cn1c(C(=O)NCc2ccco2)cc2c(=O)[nH]c3ccccc3c21	none
c1csc(-c2nnc(N3CCCCCC3)c3ccccc23)c1	none
NNC(=O)[C@@H]1C[C@@H]1c1ccccc1	none (no result: TAG inh)
